# Data reported in the antibiotic and cytotoxicity screens of Wong et al. (2023).
# Out of some 39,000 compounds screened, about 3,300 (8.5%) were called active. Shown is part of a subset that was picked to be rich in actives.
# Test system: HepG2
# Experiment: cytotoxicity call (relative viability < 0.9)
# Settings: 10 µM
row,SMILES,cytotoxicity call
1,CC(C)c1ccccc1Cc1cc(C(=O)Nc2ccc(S(=O)(=O)c3ccccc3C(C)(C)C)cc2)c(O)c(O)c1O,active
2,C[C@@H]1CN([C@H](C)CO)C(=O)c2cc(C#CC3(O)CCCC3)cnc2O[C@@H]1CN(C)S(=O)(=O)c1ccc(F)cc1,inactive
3,CO[C@@H]1CN(C)C(=O)c2ccc(NS(C)(=O)=O)cc2OC[C@H](C)N(C(=O)C2CCCCC2)C[C@H]1C,inactive
4,O/N=C/c1c(Cl)cccc1Cl,inactive
5,C[C@H]1CCCCO[C@@H](CN(C)Cc2ccc3c(c2)OCO3)[C@@H](C)CN([C@@H](C)CO)C(=O)c2cc(NS(=O)(=O)c3ccc(F)cc3)ccc2O1,inactive
6,CC(C)NC(=O)N(C)C[C@H]1Oc2ccc(NC(=O)CCC(F)(F)F)cc2CC(=O)N([C@H](C)CO)C[C@H]1C,inactive
7,C[C@H](CO)N1C[C@H](C)[C@@H](CN(C)S(=O)(=O)c2ccccc2)Oc2c(NS(=O)(=O)c3ccc(F)cc3)cccc2C1=O,inactive
8,COc1ccc(CN(C)C[C@@H]2Oc3ccc(NC(=O)CCCCCC(=O)Nc4ccccc4N)cc3CC(=O)N([C@H](C)CO)C[C@@H]2C)cc1,inactive
9,C[C@@H]1CCCCO[C@H](CN(C)Cc2ccc(C(F)(F)F)cc2)[C@@H](C)CN([C@H](C)CO)C(=O)c2cc(NS(C)(=O)=O)ccc2O1,inactive
10,C[C@@H]1CN([C@@H](C)CO)C(=O)c2cc(NC(=O)NC3CCCCC3)ccc2O[C@@H](C)CCCCO[C@H]1CN(C)Cc1ccc(C(F)(F)F)cc1,active
11,O=C(Nc1ccc(C(F)(F)F)cc1)Nc1ccc2c(c1)[C@@H]1C[C@@H](CC(=O)N3CCc4ccccc4C3)O[C@H](CO)[C@@H]1O2,active
12,C[C@@H]1CN([C@H](C)CO)C(=O)Cc2cc(NS(=O)(=O)c3cccs3)ccc2O[C@@H]1CN(C)S(=O)(=O)c1ccc(F)cc1,inactive
13,COc1ccc(NC(=O)Nc2ccc3c(c2)C(=O)N([C@@H](C)CO)C[C@@H](C)[C@@H](CN(C)C(=O)C2CCCCC2)OCCCC[C@@H](C)O3)cc1,inactive
14,C[C@@H]1CCCCO[C@@H](CN(C)Cc2ccc(C(=O)Nc3ccccc3N)cc2)[C@@H](C)CN([C@H](C)CO)C(=O)c2cc(NC(=O)c3ccncc3)ccc2O1,inactive
15,C[C@H]1CN([C@@H](C)CO)C(=O)c2cc(NC(=O)Cn3cnnn3)ccc2O[C@H]1CN(C)S(=O)(=O)c1cccs1,inactive
16,Cc1ccc(S(=O)(=O)N(C)C[C@@H]2OCCCC[C@H](C)Oc3ccc(NS(=O)(=O)c4ccc(F)cc4)cc3C(=O)N([C@@H](C)CO)C[C@@H]2C)cc1,active
17,C[N+](C)(C)CCCCCC[N+](C)(C)C.[Br-].[Br-],inactive
18,C[C@@H]1CCCCO[C@H](CN(C)S(=O)(=O)c2ccc(Cl)cc2)[C@H](C)CN([C@@H](C)CO)C(=O)c2cc(NC(=O)C3CCCCC3)ccc2O1,inactive
19,C[C@@H]1CN([C@@H](C)CO)S(=O)(=O)c2ccc(C#Cc3ccncc3)cc2O[C@H]1CN(C)C(=O)C1CCC1,active
20,O=S(=O)(NCCN(C/C=C/c1ccc(F)cc1)C/C=C/c1ccc(F)cc1)c1cccc2cnccc12,inactive
21,CN1CCN(C(=O)C[C@@H]2CC[C@H]3[C@@H](COc4ccc(NC(=O)c5cccs5)cc4C(=O)N3C)O2)CC1,inactive
22,CCS(=O)(=O)N1CC[C@]2(CC1)CN([C@H](CO)c1c2c2ccc(cc2n1C)OC)C(=O)Nc1c(noc1C)C,inactive
23,C[C@@H]1CN([C@@H](C)CO)C(=O)c2cc(NC(=O)Nc3ccc(F)cc3)ccc2O[C@@H](C)CCCCO[C@@H]1CN(C)S(=O)(=O)c1ccc(F)cc1,inactive
24,C[C@@H]1CN([C@@H](C)CO)C(=O)CCCn2nncc2CO[C@@H]1CN(C)C(=O)Nc1ccc2c(c1)OCO2,inactive

row,SMILES,cytotoxicity call
1,C[C@@H]1CN([C@H](C)CO)C(=O)c2ccccc2-c2ccccc2CO[C@@H]1CN(C)C(=O)Nc1ccccc1C(F)(F)F,inactive
2,COc1ccc(NC(=O)Nc2ccc3c(c2)CC(=O)N([C@H](C)CO)C[C@@H](C)[C@H](CN(C)Cc2ccc(Oc4ccccc4)cc2)O3)cc1,active
3,Cc1ccc(S(=O)(=O)Nc2ccc3c(c2)C(=O)N([C@H](C)CO)C[C@@H](C)[C@@H](CN(C)Cc2ccc(-c4ccccc4)cc2)O3)cc1,active
4,CC(C)NC(=O)Nc1cccc2c1O[C@@H](CN(C)S(=O)(=O)c1ccc(F)cc1)[C@@H](C)CN([C@@H](C)CO)C2=O,inactive
5,C[C@@H]1CN([C@H](C)CO)C(=O)c2cccc(NC(=O)C3CCCCC3)c2O[C@H]1CN(C)C(=O)Nc1cccc2ccccc12,inactive
6,C[C@@H]1CCCCO[C@@H](CN(C)C(=O)Nc2cccc3ccccc23)[C@H](C)CN([C@@H](C)CO)C(=O)c2cc(NC(=O)NC3CCCCC3)ccc2O1,inactive
7,C[C@H]1CN([C@@H](C)CO)C(=O)c2cccc(NC(=O)c3ccncc3)c2O[C@@H]1CN(C)Cc1ccc(C(=O)O)cc1,inactive
8,Cc1noc(C)c1NC(=O)Nc1ccc2c(c1)C(=O)N([C@H](C)CO)C[C@@H](C)[C@H](CN(C)Cc1ccc(C(F)(F)F)cc1)O2,inactive
9,C[C@H]1O[C@@H](OC(=O)[C@]23CCC(C)(C)C[C@H]2C2=CC[C@H]4[C@@]5(C)CC[C@H](O[C@@H]6O[C@H](C(=O)O)[C@@H](O)[C@H](O[C@@H]7OC[C@@H](O)[C@H](O)[C@H]7O)[C@H]6O[C@@H]6O[C@H](CO)[C@H](O)[C@H](O)[C@H]6O)[C@@](C)(C=O)[C@@H]5CC[C@@]4(C)[C@]2(C)C[C@H]3O)[C@H](O[C@H]2O[C@@H](CO)[C@@H](O)[C@@H](O)[C@@H]2O)[C@@H](O)[C@H]1O[C@@H]1O[C@H](C)[C@@H](O[C@H]2OC[C@@H](O)[C@@H](O)[C@@H]2O)[C@H](O)[C@@H]1O,inactive
10,NC(=O)c1ccc[n+](CC(=O)N2CCCCC2)c1,inactive
11,CC(C)NC(=O)Nc1ccc2c(c1)C(=O)N([C@@H](C)CO)C[C@@H](C)[C@H](CN(C)Cc1ccc(C(F)(F)F)cc1)OCCCC[C@H](C)O2,inactive
12,CO[C@@H]1CN(C)C(=O)c2cc(NC(=O)C3CCOCC3)ccc2OC[C@@H](C)N(C(=O)C2CCOCC2)C[C@H]1C,inactive
13,C[C@@H]1CCCCO[C@@H](CN(C)C(=O)Nc2ccccc2)[C@H](C)CN([C@@H](C)CO)C(=O)c2cc(NC(=O)Nc3ccccc3)ccc2O1,inactive
14,CCCCC1C(=O)N(c2ccccc2)N(c2ccc(O)cc2)C1=O (stereo not given),active
15,CCNC(=O)c1cc2c(c(-c3cccc(-c4cccc(F)c4)c3)n1)[C@@H](CCO)N([S@](=O)C(C)(C)C)C2,inactive
16,C[C@H](c1cccnc1)N(C(=O)Nc1ccccc1)C1CCCCC1,active
17,CCOC(=O)C(C)(C)Oc1ccc(Cl)cc1,inactive
18,COc1cccc(NC(=O)N(C)C[C@H]2Oc3cc(C#Cc4ccncc4)ccc3S(=O)(=O)N([C@@H](C)CO)C[C@@H]2C)c1,active
19,C[C@@]1(c2ccc3c(c2)OCCO3)NC(=O)NC1=O,inactive
20,COc1ccc(S(=O)(=O)N(C)C[C@@H]2OCCCC[C@H](C)Oc3ccc(NC(=O)NC4CCCCC4)cc3C(=O)N([C@H](C)CO)C[C@H]2C)cc1,inactive
21,Nc1ccn(C[C@@H](CO)OCP(=O)(O)O)c(=O)n1,inactive
22,C[C@H](CO)N1C[C@H](C)[C@H](CN(C)Cc2ccc(C(=O)Nc3ccccc3N)cc2)Oc2ccc(NC(=O)Nc3ccc(F)cc3)cc2CC1=O,inactive
23,COc1ccc(S(=O)(=O)Nc2ccc3c(c2)C(=O)N([C@H](C)CO)C[C@@H](C)[C@@H](CN(C)S(=O)(=O)c2ccc(OC)cc2)O3)cc1,inactive
24,CCNC(=O)c1cc2c(c(-c3cccc(-c4cc5ccccc5o4)c3)n1)[C@@H](CCO)N(C(=O)NC(C)C)C2,inactive

row,SMILES,cytotoxicity call
1,COc1ccc(CN(C)C[C@@H]2OCCCC[C@H](C)Oc3ccc(NC(=O)Nc4ccc(OC)cc4)cc3C(=O)N([C@H](C)CO)C[C@H]2C)cc1,inactive
2,COc1ccc(S(=O)(=O)Nc2ccc3c(c2)CC(=O)N([C@@H](C)CO)C[C@H](C)[C@H](CN(C)Cc2ccc(-c4ccccc4)cc2)O3)cc1,active
3,C[C@@H]1CN([C@@H](C)CO)C(=O)c2cc(NC(=O)CCCN(C)C)ccc2O[C@@H]1CN(C)Cc1ccc(C(=O)O)cc1,inactive
4,O=C1NC(=O)[C@H]2CC[C@H]2N1,inactive
5,C[C@H](CO)N1C[C@H](C)[C@@H](CN(C)Cc2ccccc2)Oc2ccc(NC(=O)Nc3ccc(C(F)(F)F)cc3)cc2C1=O,active
6,CC(C)NC(=O)N(C)C[C@@H]1Oc2ncc(-c3ccc(C(=O)N(C)C)cc3)cc2C(=O)N([C@H](C)CO)C[C@H]1C,inactive
7,[N-]=[N+]=Nc1ccccc1C[C@@]1(C(=O)NCc2ccccc2)N=C(c2ccc(OCCCO)cc2)O[C@@H]1c1ccccc1,inactive
8,Cn1cnc(S(=O)(=O)N2C[C@@H](O)COC[C@@H]3O[C@H](CC(=O)NCc4cc(F)cc(F)c4)CC[C@H]32)c1,inactive
9,O=C(C[C@@H]1C[C@H]2c3cc(NC(=O)Nc4ccc(C(F)(F)F)cc4)ccc3O[C@H]2[C@H](CO)O1)NCCc1ccccc1,inactive
10,C[C@@H]1CN([C@@H](C)CO)C(=O)c2cc(NC(=O)Nc3ccc(C(F)(F)F)cc3)ccc2O[C@@H]1CN(C)C(=O)Nc1ccc2c(c1)OCO2,active
11,Cc1cccc(N[C@H]2CS(=O)(=O)C[C@@H]2O)c1,inactive
12,C[C@H](CO)N1C[C@H](C)[C@@H](CN(C)S(=O)(=O)c2ccccc2F)Oc2ncc(C#Cc3ccncc3)cc2C1=O,inactive
13,COc1ccc(CN(CCN(C)C)c2ncccn2)cc1.Cl,inactive
14,COc1ccc([C@@H](N)c2ccncc2)cc1,inactive
15,Cc1cc(C(=O)Nc2cccc3c2O[C@@H](CN(C)S(=O)(=O)c2cccs2)[C@@H](C)CN([C@@H](C)CO)C3=O)n(C)n1,inactive
16,C[C@@H]1CCCCO[C@H](CN(C)C(=O)Nc2ccc3c(c2)OCO3)[C@@H](C)CN([C@H](C)CO)C(=O)c2cc(NC(=O)c3ccccc3)ccc2O1,inactive
17,C[C@@H]1CN([C@H](C)CO)S(=O)(=O)c2ccc(C#Cc3ccc(F)cc3)cc2O[C@@H]1CN(C)C(=O)CN(C)C,inactive
18,COc1ccc(S(=O)(=O)N(C)C[C@@H]2Oc3ccc(NS(=O)(=O)c4cn(C)cn4)cc3CC(=O)N([C@@H](C)CO)C[C@@H]2C)cc1,inactive
19,CO[C@H](C(=O)N(C)C[C@@H]1OCc2ccccc2-c2c(n(C)c3ccccc23)C(=O)N([C@H](C)CO)C[C@H]1C)c1ccccc1,inactive
20,COc1ccc(C2=C(NC(=O)c3ccc(OC)cc3-c3cccc(OC)c3)C(=O)c3ccccc3C2=O)cc1,active
21,c1ccc(CNc2ccc3c(ccc4c5ccccc5[nH]c34)n2)cc1,active
22,COCC(=O)N1C[C@H](C)[C@@H](OC)CN(C)C(=O)c2ccc(NC(=O)c3ccc(F)cc3)cc2OC[C@H]1C,inactive
